Experimental data reported in PubChem BioAssay.
Inconclusive results are not listed. Active and inactive are the calls of the source.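 The calls were made as follows, unless noted: active = response below a set limit, under 55% cells CD8-positive and vesicle-bound, and CD8 cells' 90th-percentile brightness under 279; inactive = the rest.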

Assay: yeast AGP1-GFP level changes, GLN3 branch – cell-based, multiplex flow cytometry, S. cerevisiae, primary screen (AID 1887;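 active = GFP signal above the screen-wide mean plus 3 SD, that is over about 124.5% of the solvent control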;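 also: AGP1-GFP fusion strain of S. cerevisiae within a five-strain barcoded multiplex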)
Conditions: 3 h, at 10 µM, stronger effect = higher value

| Structure (SMILES) | GFP response, % of DMSO |
| --- | --- |
| Cc1cnc(NC(=O)C2=C(O)c3ccccc3S(=O)(=O)N2C)s1 | 92.9% (inactive) |
| O=C(O)c1ccc(N2C(=O)/C(=C\c3ccccc3)N=C2c2ccccc2)cc1 | 98% (inactive) |
| O=C(CCC(=O)NCCO)NCCO | 111% (inactive) |
| CC(=O)O[C@H]1C[C@@]2(C)[C@@H](C[C@@H](O)[C@H]3[C@@]4(C)CC[C@@H](O)[C@@H](C)C4CC[C@@]32C)/C1=C(\CCC=C(C)C)C(=O)O (some centres not stated) | 115% (inactive) |
| O=C(c1cc2cc(Br)ccc2o1)N1CCCC1 | 99.4% (inactive) |
| CCOc1ccc2nc(NC(=O)NC3CCCCC3)sc2c1 | 107% (inactive) |
| O=C(/C=C/c1c[nH]c2ccccc12)c1cccc2ccccc12 | 94.9% (inactive) |

Assay: reduced mouse 2C T cell binding to pMHC/ICAM-1 vesicles – MLPCN validation set, flow cytometry, LFA-1/ICAM-1 modulator project, pilot screen (AID 2523);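 as to vesicle binding response: mean PE anti-B7-1 fluorescence of CD8+ cells relative to row control; 100% = QL9-loaded vesicles with DMSO vehicle in the same plate row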
Conditions: 2C mouse CD8+ T cells, at 7 µM, stronger effect = lower value; double positive events: measured here: CD8+/vesicle+ event percentage

| Structure (SMILES) | double positive events [%] | vesicle binding response |
| --- | --- | --- |
| Cc1oc2cc(O)cc(O)c2c(=O)c1-c1ccc2c(c1)OCCCO2 | 60.8 | 195% (inactive) |
| O=C(c1ccco1)N1CCCN(Cc2nc(-c3ccc4c(c3)OCO4)no2)CC1 | 62.2 | 310% (inactive) |
| COc1ccc2nc(S(=O)Cc3ncc(C)c(OC)c3C)[nH]c2c1 (configuration not stated) | 60.4 | 131% (inactive) |
| CSCCC(NC(C)=O)C(=O)Oc1ccc2c3c(c(=O)oc2c1)CCCC3 (configuration not stated) | 61.1 | 56% (inactive) |
| CCOC(=O)C1NN=C(C(=O)c2ccccc2)C1c1ccc(Cl)cc1 (configuration not stated) | 58.1 | 192% (inactive) |
| CSCCC(NC(=O)OC(C)(C)C)C(=O)Oc1ccc2c(=O)c(-c3ccc4c(c3)OCCO4)coc2c1 (configuration not stated) | 59.4 | 190% (inactive) |
| COc1cc2c(cc1OC)/C(=C/c1ccc(Cl)cc1)C(=O)OC2 | 63.9 | 155% (inactive) |
| COc1ccc(-c2coc3c(CN4CCOCC4)c(O)ccc3c2=O)cc1 | 57.5 | 118% (inactive) |
| OCCC1CN(Cc2ccccc2-c2ccco2)CCN1C1CCCC1 (configuration not stated) | 59 | 123% (inactive) |
| O=C(O)C1CCN(C(=O)COc2ccc3c4c(c(=O)oc3c2)CCC4)CC1 | 65.1 | 420% (inactive) |
| Cc1ccc(C(=O)NCCNC(=O)c2ccccc2)cc1 | 69.2 | 179% (inactive) |
| CC(=O)OCC(=O)[C@@]1(O)CC[C@H]2[C@@H]3CCC4=CC(=O)C=C[C@]4(C)[C@H]3[C@@H](O)C[C@@]21C | 66.4 | 161% (inactive) |
| CCCc1cc(C(N)=S)ccn1 | 60.4 | 190% (inactive) |
| Cc1ccc(Cl)c(Nc2ccccc2C(=O)O)c1Cl | 60.7 | 123% (inactive) |
| COc1ccccc1/C=C/C(=O)OCCN1CCOCC1 | 56.7 | 229% (inactive) |
| Fc1ccc(-c2cc(-c3ccccc3)nc(-n3cccn3)n2)cc1 | 57.7 | 11.1% (inactive) |
| O=c1c(-c2ccccc2)c(O)c2cccc3c2n1CCC3 | 61.2 | 186% (inactive) |
| COc1cc(CC(=O)NCCc2ccc(S(N)(=O)=O)cc2)cc(OC)c1OC | 66.9 | 177% (inactive) |
| CN(C)CCC(c1ccc(Cl)cc1)c1ccccn1 (configuration not stated) | 56.3 | 215% (inactive) |
| Cc1ccc2nc(N=C(N)N)nc(C)c2c1 | 58.7 | 124% (inactive) |

| Structure (SMILES) | double positive events [%] | vesicle binding response |
| --- | --- | --- |
| CCn1c(N2CCN(CC(=O)c3c(C)n(C)c4ccc(OC)cc34)CC2)nc2c1c(=O)[nH]c(=O)n2C | 60 | 206% (inactive) |
| CC1(c2ccccc2)CC(C)(C)N2C(=O)C(=O)c3cccc1c32 (configuration not stated) | 60.1 | 148% (inactive) |
| O=C(COc1cc(O)c2c(=O)c3ccccc3oc2c1)OCc1ccccc1 | 61 | 152% (inactive) |
| C[N+](C)(C)CCOP(=O)([O-])OC[C@H](O)CO | 60.1 | 133% (inactive) |
| O=C(/C=C/Sc1ccccc1)c1ccccc1 | 63.9 | 263% (inactive) |
| O=C1Cc2ccccc2C(c2ccccc2)N1 (configuration not stated) | 64.9 | 449% (inactive) |
| Cc1ccc(NC(=O)CSc2nc(O)c(Cc3ccccc3)c(=O)n2-c2ccccc2)cc1 | 65 | 210% (inactive) |
| COCCn1c(SCCOc2ccccc2)nc2ccccc2c1=O | 54 | 154% (inactive) |
| CC(=O)Oc1ccc2c(=O)c(Oc3ccccc3[N+](=O)[O-])coc2c1 | 60.6 | 188% (inactive) |
| CCc1c(C(C)=O)oc2ccc3c(C)cc(=O)oc3c12 | 61.9 | 146% (inactive) |
| COc1ccc(-c2[nH]ncc2CN(C)C(C)c2ccon2)c(OC)c1 (configuration not stated) | 61.9 | 143% (inactive) |
| Cc1c(O)c(=O)ccn1C | 64.3 | 412% (inactive) |
| COc1ccc2cc(C(=O)Nc3ccc(S(N)(=O)=O)cc3)sc(=O)c2c1OC | 57.9 | 258% (inactive) |
| Cc1cnc(NC(=O)C2=C(O)c3ccccc3S(=O)(=O)N2C)s1 | 65.2 | 958% (inactive) |
| O=C(O)c1ccc(N2C(=O)/C(=C\c3ccccc3)N=C2c2ccccc2)cc1 | 58.6 | 120% (inactive) |
| O=C(CCC(=O)NCCO)NCCO | 61.3 | 174% (inactive) |
| CC(=O)O[C@H]1C[C@@]2(C)[C@@H](C[C@@H](O)[C@H]3[C@@]4(C)CC[C@@H](O)[C@@H](C)C4CC[C@@]32C)/C1=C(\CCC=C(C)C)C(=O)O (some centres not stated) | 63.4 | 177% (inactive) |
| O=C(c1cc2cc(Br)ccc2o1)N1CCCC1 | 56.9 | 146% (inactive) |
| CCOc1ccc2nc(NC(=O)NC3CCCCC3)sc2c1 | 64.2 | 215% (inactive) |
| O=C(/C=C/c1c[nH]c2ccccc12)c1cccc2ccccc12 | 61.4 | 336% (inactive) |
